Inconclusive results are not listed. Where a call stands in place of a potency, no number is given. Values without a mark were called inactive. Calls of active or inactive are those of the source. The call rests on the fitted dose curve; in most records, active means well fitted cell-killing curve with a large enough effect in the repeat runs; inconclusive means weak or mixed curves, or effect the other way; inactive means no such curve, though single readings can be large or run the other way.

This is an account of results in PubChem BioAssay (Tox21).
Potency means the concentration at half of the fitted maximal effect.

The nature of this assay: qHTS assay to identify small molecule agonists of the estrogen receptor alpha (ER-alpha) signaling pathway in the presence of an antagonist - cell viability counter screen (AID 1259386).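 Further: cells exposed to compounds for 22 h at 37 °C before the viability read; nearly all actives have a fitted effect of over 30% in size.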 To be noted: VM7Luc4E2 viability, CellTiter-Fluor fluorescence, 22 h; series mostly up to 92.4 µM. The source says:
National Center for Advancing Translational Sciences [NCATS]
NIH Chemical Genomics Center [NCGC]
U.S. Environmental Protection Agency [EPA]
National Institutes of Environmental Health Sciences [NIEHS]
National Toxicology Program [NTP]
U.S. Food and Drug Administration [FDA]
Estrogen receptor (ER), a member of nuclear hormone receptor plays an important role in development, metabolic homeostasis and reproduction. Two subtypes of ER, ER-alpha and ER-beta, have similar expression patterns with some uniqueness in both types. Endocrine disrupting chemicals (EDCs) and their interactions with steroid hormone receptors like ER causes disruption of normal endocrine function. Therefore, it is important to understand the effect of environmental chemicals in ER signaling pathway. For identifying ER agonists, VM7Luc4E2 cell line has been used in the current assay.
VM7Luc4E2 cell line (provided by Denison MS, University of California) endogenously expresses full-length ER-alpha and is stably transfected with a plasmid containing four estrogen responsive elements (ERE) upstream of a luciferase reporter gene. This current screening for measuring luciferase reporter gene activity using VM7Luc4E2 cells against Tox21 10K library collection is a confirmation study on agonist mode screening in presence of ER-antagonist (ICI-182,780) at 10.0nM final concentration. The cytotoxicity of the compounds was tested in parallel by measuring the cell viability using CellTiter-Fluor assay system (Promega, Madison, WI) in the same wells.
Tox21 Assay Protocol Summary:
VM7Luc4E2 cells were cultured in phenol red free assay medium containing 10% charcoal stripped FBS for 5 days prior to the assay. The cells were dispensed at 4,000 cells in 4uL of assay medium per well into white wall/solid-bottom 1536-well plates (Corning Life Sciences, Corning, NY) using a Multidrop Combi (Thermo Fisher Scientific Inc., Waltham, MA) dispenser. After the assay plates were incubated at 37C and 5% CO2 for 24hr, 1uL of 10.0nM (final concentration) ICI-182,780 or assay buffer was added using two separate tips of Flying Reagent Dispenser (FRD, Aurora Discovery, San Diego, CA). Then 23nL of compounds dissolved in DMSO at 15 concentrations and positive controls or DMSO only was transferred to the assay plates by a Pintool station (Wako, San Diego, CA). The assay plates were incubated at 37C and 5% CO2 for 22hr. After 21hr incubation at 37C, 1uL/well CellTiter-Fluor reagent (Promega Corporation, Madison, WI) was added to each well using FRD and after 1hr incubation at 37C and 5% CO2, the fluorescence signal was measured on ViewLux plate reader (PerkinElmer, Shelton, CT).
For orientation: qHTS replaces the single test concentration by a dilution series.
Consider `Cn1c(N)nc2c3cccnc3ccc21`, for which the Potency is 26 µM (active).

With `CCN[C@@H](C)Cc1ccccc1`, the Potency entry was “inactive”.

As for `N[C@@H]1C[C@H]1c1ccccc1`, the Potency entry is “inactive”.

With `O=C1CCCCC1Cl` (stereo not given), the Potency entry was “inactive”.

Regarding `O=C/C=C/c1ccco1`, the Potency entry is “inactive”.

As for `BrCC1CO1` (stereo not given), the Potency entry was “inactive”.

As for `O=C(Cl)c1ccccc1`, the Potency result is “inactive”.

As for `CCN(CC)CCOC(=O)C(O)(c1ccccc1)c1ccccc1`, the Potency entry is “inactive”.

For the compound `ClCCCCCCCl`, the Potency result is “inactive”.

As for `CC(C)(C)c1cc(O)ccc1O`, the Potency entry was “inactive”.

`CC[C@H](N)c1ccccc1`: the Potency result was “inactive”.

`CCCC[N+](=O)[O-]`: the Potency result is “inactive”.

For the compound `O=c1[nH]c2ccccc2n1C1CCNCC1`, the Potency result is “inactive”.

As to `CCCCCCCC(=O)Cl`, the Potency result was “inactive”.

`NC(=O)OCCCc1ccccc1`: the Potency result was “inactive”.

On to `CON(C)C(=O)Nc1ccc(Br)cc1`, for which the Potency entry was “inactive”.

`CN(C)CCN(C)C`: the Potency result is “inactive”.

In the case of `CCCN1CCC[C@@H]2Cc3[nH]ncc3C[C@H]21`, the Potency entry is “inactive”.

Turning to `O=C(CCl)NCO`, the Potency result was “inactive”.

On to `O=C(O)c1c(Cl)ccc2cc(Cl)cnc12`, for which the Potency result is “inactive”.

For `CNC(=O)Oc1cc(C)c(N(C)C)c(C)c1`, the Potency entry was “inactive”.

In the case of `CCOC(=O)C(Cl)Cc1cc(-n2nc(C)n(C(F)F)c2=O)c(F)cc1Cl` (stereo not given), the Potency result was “inactive”.

Turning to `CN(C)C1CCCCC1`, the Potency entry was “inactive”.

Consider `ClCC1CO1` (stereo not given), for which the Potency result is “inactive”.

On to `Brc1c(Br)c(Br)c(Br)c(Br)c1Br`, for which the activity change, negative = cytotoxicity is 2.08% [at 8.39 µM].

As for `COc1cccc([C@@]2(O)CCCC[C@@H]2CN(C)C)c1`, the Potency result was “inactive”.

Regarding `CS(=O)(=O)Cl`, the Potency entry was “inactive”.

As for `CS(=O)(=O)c1ccc(C(=O)C2C(=O)CCCC2=O)c(Cl)c1COCC(F)(F)F`, the Potency result was “inactive”.

As for `CC(=O)CN(CC(C)=O)N=O`, the Potency entry is “inactive”.

For the compound `CCCC(C)(COC(N)=O)COC(N)=O`, the Potency entry is “inactive”.

With `O=[N+]([O-])CCO`, the Potency result was “inactive”.

With `C1CN2CCC1CC2`, the Potency entry is “inactive”.

For `CCC(=O)OC1(c2ccccc2)CCN(C)CC1`, the Potency result is “inactive”.

With `OP(O)c1ccccc1`, the Potency entry is “inactive”.

As for `COc1ccccc1OC`, the Potency result is “inactive”.

For `CCCC(C)C1(CC)C(=O)N=C(S)NC1=O` (stereo not given), the Potency entry is “inactive”.

On to `O=C(Cl)OCc1ccccc1`, for which the Potency entry was “inactive”.

Take `COC(=O)c1ccc(CBr)cc1`: the Potency result was “inactive”.

For the compound `CCCN1CCC[C@@H]2Cc3nc(N)ncc3C[C@H]21`, the Potency result was “inactive”.

`N[C@@H](Cc1ccc(Oc2cc(I)c(O)c(I)c2)c(I)c1)C(=O)O`: the Potency result is “inactive”.
